Screens as filed in PubChem BioAssay.
RORg inh: qHTS for inhibitors of ROR gamma transcriptional activity. Nuclear receptor ROR-gamma (Mus musculus), P51450. Drosophila S2 Gal4-RORgamma UAS-luciferase reporter, 20 h. 5.4% of 310,000 active. Potency, µM (top dose mostly 53.6 µM), for inactives: top-dose activity change, negative = inhibition, most hits filed as inhibitors; note: nearly all actives have a fitted effect of over 60% in size
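Luminescence from a UAS-regulated Photinus luciferase reporter in stably transfected Drosophila Schneider cells is measured; decreased signal marks ROR gamma inhibition. Fusion expression is induced by 700 uM copper sulfate for 20 hr.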
TDP1 block: qHTS Assay for Inhibitors of Tyrosyl-DNA Phosphodiesterase (TDP1); Tyrosyl-DNA phosphodiesterase 1 (Homo sapiens), Q9NUW8; recombinant TDP1, AlphaScreen DNA substrate cleavage; Potency, µM (highest dose often 130 µM), for inactives: at the highest dose activity change, negative = inhibition, most hits filed as inhibitors; 0.28% of 350,000 active; AID 485290, 2010; note: nearly all actives have a fitted effect of over 40% in size
Target sequence (Q9NUW8 whole entry, looked up): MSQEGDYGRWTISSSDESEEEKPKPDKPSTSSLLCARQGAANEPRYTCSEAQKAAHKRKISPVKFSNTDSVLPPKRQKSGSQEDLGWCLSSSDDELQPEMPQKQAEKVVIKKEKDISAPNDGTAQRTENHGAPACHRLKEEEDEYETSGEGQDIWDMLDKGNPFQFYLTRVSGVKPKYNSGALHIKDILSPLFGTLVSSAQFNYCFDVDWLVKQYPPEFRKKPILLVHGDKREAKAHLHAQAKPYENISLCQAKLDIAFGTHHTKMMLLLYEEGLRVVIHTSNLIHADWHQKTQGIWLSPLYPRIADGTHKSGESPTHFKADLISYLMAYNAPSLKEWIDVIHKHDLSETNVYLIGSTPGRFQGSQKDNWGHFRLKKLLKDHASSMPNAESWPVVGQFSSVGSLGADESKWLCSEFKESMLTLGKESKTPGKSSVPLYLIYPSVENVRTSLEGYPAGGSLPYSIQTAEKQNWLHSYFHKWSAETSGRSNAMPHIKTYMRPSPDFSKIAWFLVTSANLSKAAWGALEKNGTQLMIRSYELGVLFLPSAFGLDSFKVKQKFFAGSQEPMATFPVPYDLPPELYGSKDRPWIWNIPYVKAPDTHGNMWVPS
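Recombinant E. coli-expressed Tdp1 (1 nM) preincubated with compound 15 min at RT, then 5'-biotin/3'-phosphotyrosine-FITC DNA substrate (15 nM) added for 5 min. AlphaScreen beads (10 ug/ml) added, 10 min RT; tyrosine-FITC cleavage read as signal loss.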
TDP1 cell noCPT: qHTS for Inhibitors of human tyrosyl-DNA phosphodiesterase 1 (TDP1): qHTS in cells in absence of CPT | DT40 Tdp1-/- hTDP1 cells, no CPT, ATP luminescence, 48 h | AID 686978, 2013 | 15% of 420,000 active | Potency, µM (titrated, usually from 46.2 µM), without a hit: at the highest dose activity change, negative = growth inhibition, actives largely listed as inhibitors; note: nearly all actives have a fitted effect of over 55% in size
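DT40 Tdp1-/-;hTDP1 cells, no CPT (DMSO vehicle only), 400 cells/well; compounds pin-transferred; ≥48 hr, 37 °C; CellTiter-Glo 30 min RT dark, luminescence read.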
Gal4-VP16 FLuc: VP16 counterscreen qHTS for inhibitors of ROR gamma transcriptional activity; Drosophila S2 Gal4-VP16 UAS-luciferase, luminescence, 20 h; Potency, µM (highest dose often 53.6 µM), inactives show top-dose activity, negative = inhibition, usual class: inhibitors; 3.5% of 310,000 active;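 note: Gal4-VP16 expression switched on by copper sulfate through the metallothionein promoter; nearly all actives have a fitted effect of over 50% in size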
TDP1 cell CPT: qHTS for Inhibitors of human tyrosyl-DNA phosphodiesterase 1 (TDP1): qHTS in cells in presence of CPT; chicken DT40 Tdp1-/-;hTDP1 cells + 20 nM CPT, ATP luminescence, 48 h; Potency, µM (titrated, usually from 46.2 µM), for inactives: at the top dose activity change, negative = growth inhibition, usual class: inhibitors; 12% of 420,000 active; note: nearly all actives have a fitted effect of over 55% in size
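Chicken DT40 Tdp1-/- cells stably complemented with human TDP1 were seeded at 400 cells/well in medium containing 20 nM camptothecin, exposed to pin-transferred compounds, and grown at 37 °C for at least 48 hr. Viability was read as ATP luminescence.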
Active calls of the source: *; ? = inconclusive; . = no result given; [ ] = another dose, or the depositor's remark. Sampled rows, rich in hits. Any-hit rate of the full collection: about 19%. Calls come from the whole dose curve; as a rule, active = well fitted curve in the direction sought with a large enough effect; inconclusive = small, poorly fitted or top-dose-only effect, or another doubt; inactive = no such curve, though single readings can be large; an effect the other way counts as inactive or inconclusive. % is set by controls: 0 for no effect and ±100 for the full control effect; potency is the fitted concentration of half-maximal effect.

SMILES	RORg inh	TDP1 block	TDP1 cell noCPT	Gal4-VP16 FLuc	TDP1 cell CPT
Cc1cc(C)cc(NC(=O)Cn2c(=O)n(-c3cc(C)cc(C)c3)c(=O)c3oc4ccccc4c32)c1	.	0.0%	?	.	?
COc1ccc(CCNC(=O)C2CC(=O)N(c3ccc(C(C)(C)C)cc3)C2)cc1OC (centres undefined)	?	0.0%	-27.9%	-14.9%	-19.1%
COc1ccc(CN(C)C(=O)c2cc(-c3ccccc3)nc3ccc(C)cc23)c(OC)c1	.	.	5.8µM*	.	5.8µM*
COc1ccc(-n2ncc(C(C)NS(=O)(=O)c3ccc(C(C)=O)cc3)c2C)cc1 (centres undefined)	6.8%	2.1%	-0.5%	2.1%	-6.0%
CCc1ccc(S(=O)(=O)NCc2cccs2)cc1	4.7%	3.7%	?	16.1%	-27.7%
Cc1ccc(S(=O)(=O)NCC2CCC(C(=O)NCCCN3CCC(C)CC3)CC2)cc1 (centres undefined)	.	.	?	.	-27.9%
NNC(=O)CCCCCCCCCCOCCCCO	22.1%	8.3%	13µM*	0.3%	-21.4%
Cc1ccc(N(CC(=O)NCCSCc2ccco2)S(=O)(=O)c2ccc(F)cc2)cc1	?	4.8%	23.1µM*	7.7%	25.9µM*
Cc1onc(-c2ccccc2)c1C(=O)N/N=C/c1ccco1	?	1.3%	-0.5%	-12.6%	-28.9%
Cc1noc(C)c1C(=O)N1CCC2(CC1)CN(c1cccc(-c3ccccc3)c1)C2	28.9%	.	20.6µM*	-13.7%	?
C=CCNC(=S)N1CCC2CC1c1c(Cl)cccc12 (centres undefined)	.	.	25.9µM*	.	?
O=C(/C=C/c1ccc(Cl)cc1)NC(=S)NN1CCCCC1c1cccnc1 (centres undefined)	2µM*	8.1%	.	?	.
O=C(CSc1nc(-c2ccccc2)[nH]c1-c1ccccc1)Nc1ccc2c(c1)OCCO2	.	10.0%	9.2µM*	.	10.3µM*
CCCn1c(=O)c(F)cn(Cc2ccc(OC)c([N+](=O)[O-])c2)c1=O	6.1%	2.0%	-2.0%	-1.5%	2.3%
COc1ccc(N(CC(=O)NCCSc2ccccn2)S(=O)(=O)c2ccccc2)cc1Cl	21.2%	0.3%	?	-14.2%	16.4µM*
Cc1cccc(NC(=O)c2ccc3c(c2)C(=O)N(c2ccccn2)C3=O)c1C	1.2%	-2.9%	3.7%	-7.3%	-17.1%
CCc1ccc(NC(=O)C(=O)NCCN2CCN(Cc3ccc([N+](=O)[O-])cc3)CC2)cc1	40.2%	-0.6%	9.2µM*	-16.5%	10.3µM*
CC(C)C(c1nnnn1Cc1ccccc1)N(Cc1ccco1)Cc1cccs1 (centres undefined)	?	5.8%	20.6µM*	-28.8%	?
NC(=O)C1CCN(C(=O)COc2ccc3ccccc3c2Br)CC1	1.78µM*	1.4%	-16.4%	?	0.0%
Cc1ccccc1OCC(=O)Nc1nnc(-c2ccncc2)s1	9.9%	-12.8%	-6.4%	2.3%	-11.1%
CC(=O)Nc1c(C(=O)NCc2ccccc2)nnn1Cc1ccccc1	3.2%	8.8%	-7.9%	0.1%	-5.4%
Cc1cc(C)n2nc(-c3ccc(F)cc3)cc2n1	.	.	-21.2%	.	-20.8%
O=C(Nc1ccc(Cl)cc1)OCc1cncs1	6.4%	-9.2%	?	-5.6%	?
COc1ccc(NC(=O)c2cc(-c3ccc(F)cc3OC(C)C)n[nH]2)cn1	.	.	23.1µM*	.	?
Nc1[nH]nc2nc(-c3ccccc3)[nH]c(=O)c12	7.8%	6.3%	?	2.3%	-3.2%
SMILES	RORg inh	TDP1 block	TDP1 cell noCPT	Gal4-VP16 FLuc	TDP1 cell CPT
CC(O)(c1ccc(F)c(F)c1)c1nc(-c2cccc(C(=O)O)c2)cs1 (centres undefined)	.	.	2.3%	.	-27.5%
Cc1ccc2nc(NC(=S)NC(=O)c3cccs3)sc2c1	1.12µM*	5.3%	?	3.16µM*	?
O=C(CCn1cnc2ccccc2c1=O)Nc1ccc(S(=O)(=O)N2CCCCC2)cc1	13.2%	6.6%	-27.0%	-3.7%	-5.4%
O=C(NCc1ccccc1)c1nc(-c2c(F)cccc2F)oc1-c1ccccc1	.	.	18.4µM*	.	?
OCCSc1nc(-c2ccccc2)nc2ccc(F)cc12	-9.2%	0.0%	?	2.4%	?
O=C1/C(=C/c2cccnc2)Oc2cc(OS(=O)(=O)c3ccc(F)cc3)ccc21	31.5%	8.0%	?	-21.8%	10.3µM*
COC(=O)c1cc2oc(C)cc2n1CC(=O)Nc1ccc(C(C)C)cc1	.	0.0%	20.6µM*	.	7.31µM*
Cc1ccc2c(=O)n3c(nc2c1)C(Cc1ccccc1)NC(=O)c1cccnc1-3 (centres undefined)	.	.	?	.	-27.6%
CCOC(=O)Nc1c(Cl)n(C)c(=O)n(C)c1=O	28.1%	0.0%	-29.5%	3.4%	?
CCc1nc(CN2CCN(c3ccc(C(F)(F)F)cn3)CC2)c(C)[nH]1	2.9%	.	6.51µM*	-4.5%	11.6µM*
C#CCOCCOCCOCCNc1nc(N2CCN(C(=O)[C@H]([C@@H](C)CC)n3cc(CCCN=C(N)N)nn3)CC2)nc(N2CCN(C(=O)[C@H](Cc3ccc(O)cc3)n3cc(CCO)nn3)CC2)n1	12.8%	5.3%	-6.1%	-9.4%	-9.2%
COc1cc(NC(=O)c2csc(-c3ccncc3)n2)cc(C(=O)Nc2cccc(C(F)(F)F)c2)c1	27.4%	5.9%	4.61µM*	3.7%	8.2µM*
N#Cc1ccccc1-c1nc(NCCN2CCOCC2)c2ccccc2n1	?	.	?	-3.6%	?
Clc1ccc(CO/N=C2\CCCc3nonc32)c(Cl)c1	22.4%	-2.6%	?	3.8%	-17.7%
COc1ccc(C(=O)Nc2c(F)c(F)c(F)c(F)c2F)cc1OC	.	.	?	.	-21.8%
COc1cccc(/C(O)=C2/C(=O)C(=O)N(c3cc(C)on3)C2c2cccs2)c1 (centres undefined)	3.4%	0.0%	3.66µM*	-11.4%	?
COc1ccc2nc(NCc3ccccc3)[nH]c2c1	31.4%	0.0%	14.6µM*	11.7%	?
CCCCCOc1ccc(C2NC(=O)NC2=O)cc1 (centres undefined)	?	2.2%	-16.3%	-16.9%	-23.2%
Cc1ccc(CC(=S)N2CCOCC2)cc1	-8.3%	0.0%	-20.0%	6.8%	-0.7%
